Measured values taken from the supplement of paper PMC10849652.
About 7,900 targets were measured; listed, in parts, are those with a hit and a random draw of the rest. About 0.6% of all pairs of compound and target were hits.

What follows are targets tested with COc1cc(C(=O)O)ccc1NC(=O)[C@@H]1N[C@@H](CC(C)(C)C)[C@](C#N)(c2ccc(Cl)cc2F)[C@H]1c1cccc(Cl)c1F [idasanutlin] (assay: log2 fold change, soluble protein after heating vs DMSO (PISA); higher = thermal stabilisation; K562 cells, 10 uM, 30 min; active = over 0.2 and 3.5 SD of the protein, either way, in both replicates (recomputed)).
Procedure, shortened: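 Values are thermal stability changes relative to control samples and are taken from duplicates. They are stated as log2 fold changes. Before quantification by TMTpro 16plex LC-MS/MS with equalised channel sums, K562 cells at 2×10^6 cells/mL were treated with 10 μM compound for 30 min, heated in aliquots for 3 min across 48°C-58°C, pooled, extracted in PBS with 0.5% NP-40 at 4°C, and centrifuged at 21,000xg for 90 min to give the soluble supernatant.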

Sequence of UniProt Q9NZN8 (Q9NZN8 whole entry, looked up): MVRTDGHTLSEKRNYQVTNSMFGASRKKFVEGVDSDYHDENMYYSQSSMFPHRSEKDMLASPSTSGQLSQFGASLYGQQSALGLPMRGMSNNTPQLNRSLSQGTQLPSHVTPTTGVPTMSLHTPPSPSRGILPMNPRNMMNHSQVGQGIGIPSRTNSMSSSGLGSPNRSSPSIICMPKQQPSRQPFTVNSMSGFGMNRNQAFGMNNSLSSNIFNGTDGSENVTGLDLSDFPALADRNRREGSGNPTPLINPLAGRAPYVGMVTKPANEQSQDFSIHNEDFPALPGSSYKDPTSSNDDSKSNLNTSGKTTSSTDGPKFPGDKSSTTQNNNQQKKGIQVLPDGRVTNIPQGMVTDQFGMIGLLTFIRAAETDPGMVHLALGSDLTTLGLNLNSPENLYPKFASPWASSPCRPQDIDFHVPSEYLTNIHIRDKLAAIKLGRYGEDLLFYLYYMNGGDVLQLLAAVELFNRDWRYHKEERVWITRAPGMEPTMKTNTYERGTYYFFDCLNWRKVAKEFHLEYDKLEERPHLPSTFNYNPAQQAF
Sequence of UniProt P61024 (P61024 whole entry, looked up): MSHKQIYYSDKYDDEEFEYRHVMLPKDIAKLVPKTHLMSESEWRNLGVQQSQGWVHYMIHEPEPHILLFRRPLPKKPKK
Sequence of UniProt Q86X83 (Q86X83 whole entry, looked up): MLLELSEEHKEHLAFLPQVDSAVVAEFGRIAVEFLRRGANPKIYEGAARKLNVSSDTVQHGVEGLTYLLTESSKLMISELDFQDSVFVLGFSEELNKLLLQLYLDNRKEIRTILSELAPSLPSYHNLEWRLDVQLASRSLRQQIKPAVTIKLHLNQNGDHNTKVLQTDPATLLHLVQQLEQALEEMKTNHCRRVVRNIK
Sequence of UniProt Q9NYV4 (Q9NYV4 whole entry, looked up): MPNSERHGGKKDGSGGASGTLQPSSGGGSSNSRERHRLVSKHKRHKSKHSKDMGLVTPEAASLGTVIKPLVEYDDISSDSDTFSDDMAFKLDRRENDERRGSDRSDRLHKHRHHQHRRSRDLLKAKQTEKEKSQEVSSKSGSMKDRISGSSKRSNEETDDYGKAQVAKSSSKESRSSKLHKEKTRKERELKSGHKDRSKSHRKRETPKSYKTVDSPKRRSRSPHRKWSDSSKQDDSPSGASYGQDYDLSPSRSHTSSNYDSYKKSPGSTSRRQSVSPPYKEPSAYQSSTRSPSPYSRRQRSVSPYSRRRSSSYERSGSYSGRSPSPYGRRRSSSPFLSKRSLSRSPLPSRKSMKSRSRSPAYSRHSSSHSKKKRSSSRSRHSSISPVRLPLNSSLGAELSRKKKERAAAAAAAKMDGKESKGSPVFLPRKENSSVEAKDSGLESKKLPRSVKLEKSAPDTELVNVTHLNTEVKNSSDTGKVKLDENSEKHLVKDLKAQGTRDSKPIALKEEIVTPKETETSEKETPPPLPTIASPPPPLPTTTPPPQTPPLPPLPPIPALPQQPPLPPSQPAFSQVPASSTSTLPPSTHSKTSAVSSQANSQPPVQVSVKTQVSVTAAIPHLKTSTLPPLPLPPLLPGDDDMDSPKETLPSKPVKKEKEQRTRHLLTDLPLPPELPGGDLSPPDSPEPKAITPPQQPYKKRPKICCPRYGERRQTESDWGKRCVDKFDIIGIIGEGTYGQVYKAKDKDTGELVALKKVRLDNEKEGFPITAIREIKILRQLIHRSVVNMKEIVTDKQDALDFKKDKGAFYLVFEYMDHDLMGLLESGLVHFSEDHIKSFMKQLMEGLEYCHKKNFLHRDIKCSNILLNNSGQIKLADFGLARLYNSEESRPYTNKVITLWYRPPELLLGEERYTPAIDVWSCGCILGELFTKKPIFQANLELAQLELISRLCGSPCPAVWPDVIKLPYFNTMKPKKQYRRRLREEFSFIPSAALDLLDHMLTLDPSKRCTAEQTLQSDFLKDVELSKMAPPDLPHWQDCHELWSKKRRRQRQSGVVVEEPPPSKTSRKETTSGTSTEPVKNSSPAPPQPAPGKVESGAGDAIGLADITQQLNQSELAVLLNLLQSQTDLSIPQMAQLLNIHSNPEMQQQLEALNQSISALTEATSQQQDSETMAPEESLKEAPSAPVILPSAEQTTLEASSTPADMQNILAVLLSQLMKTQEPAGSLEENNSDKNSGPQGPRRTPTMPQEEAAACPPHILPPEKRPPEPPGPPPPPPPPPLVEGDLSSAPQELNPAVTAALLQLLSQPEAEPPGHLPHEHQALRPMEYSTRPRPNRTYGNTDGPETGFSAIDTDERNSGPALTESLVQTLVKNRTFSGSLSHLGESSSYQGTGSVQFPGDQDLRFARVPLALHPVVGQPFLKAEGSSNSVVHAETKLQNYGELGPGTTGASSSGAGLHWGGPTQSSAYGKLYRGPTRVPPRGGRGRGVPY
Sequence of UniProt Q96MX0 (Q96MX0 whole entry, looked up): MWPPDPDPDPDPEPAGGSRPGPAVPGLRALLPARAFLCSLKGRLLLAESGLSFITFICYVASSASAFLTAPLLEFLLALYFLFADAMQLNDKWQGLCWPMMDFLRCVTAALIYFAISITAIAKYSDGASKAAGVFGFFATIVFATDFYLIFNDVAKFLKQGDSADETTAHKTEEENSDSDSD
Sequence of UniProt P48730 (P48730 whole entry, looked up): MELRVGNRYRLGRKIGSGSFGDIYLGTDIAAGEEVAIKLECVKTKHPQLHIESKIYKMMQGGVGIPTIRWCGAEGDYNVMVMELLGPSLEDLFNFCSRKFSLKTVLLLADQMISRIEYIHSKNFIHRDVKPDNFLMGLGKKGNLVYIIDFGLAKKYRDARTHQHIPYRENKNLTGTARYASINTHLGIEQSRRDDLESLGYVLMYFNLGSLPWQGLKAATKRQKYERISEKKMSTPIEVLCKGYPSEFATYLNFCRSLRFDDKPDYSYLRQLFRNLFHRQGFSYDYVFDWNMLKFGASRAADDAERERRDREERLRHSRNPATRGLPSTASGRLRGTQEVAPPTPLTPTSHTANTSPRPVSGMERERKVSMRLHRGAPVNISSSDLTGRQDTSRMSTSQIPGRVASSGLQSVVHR
Sequence of UniProt O75794 (O75794 whole entry, looked up): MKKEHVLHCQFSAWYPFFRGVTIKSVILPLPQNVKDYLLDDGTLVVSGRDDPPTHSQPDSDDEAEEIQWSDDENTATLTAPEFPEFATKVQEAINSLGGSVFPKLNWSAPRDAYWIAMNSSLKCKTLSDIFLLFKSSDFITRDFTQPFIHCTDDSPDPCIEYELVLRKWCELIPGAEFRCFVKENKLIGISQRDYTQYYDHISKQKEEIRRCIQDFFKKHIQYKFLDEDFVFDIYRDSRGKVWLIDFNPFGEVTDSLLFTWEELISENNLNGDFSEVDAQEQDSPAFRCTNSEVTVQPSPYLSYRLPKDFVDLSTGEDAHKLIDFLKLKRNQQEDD
Sequence of UniProt Q5T6V5 (Q5T6V5 whole entry, looked up): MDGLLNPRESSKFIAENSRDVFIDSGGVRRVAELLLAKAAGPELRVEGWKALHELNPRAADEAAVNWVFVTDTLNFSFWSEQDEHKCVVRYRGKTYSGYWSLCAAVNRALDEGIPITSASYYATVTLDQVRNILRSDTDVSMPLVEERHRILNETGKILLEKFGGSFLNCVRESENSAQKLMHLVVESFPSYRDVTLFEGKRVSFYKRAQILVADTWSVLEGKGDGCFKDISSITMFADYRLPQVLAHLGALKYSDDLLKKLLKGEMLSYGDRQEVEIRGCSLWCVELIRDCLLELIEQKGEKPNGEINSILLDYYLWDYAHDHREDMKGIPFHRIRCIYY
Sequence of UniProt Q9NXV6 (Q9NXV6 whole entry, looked up): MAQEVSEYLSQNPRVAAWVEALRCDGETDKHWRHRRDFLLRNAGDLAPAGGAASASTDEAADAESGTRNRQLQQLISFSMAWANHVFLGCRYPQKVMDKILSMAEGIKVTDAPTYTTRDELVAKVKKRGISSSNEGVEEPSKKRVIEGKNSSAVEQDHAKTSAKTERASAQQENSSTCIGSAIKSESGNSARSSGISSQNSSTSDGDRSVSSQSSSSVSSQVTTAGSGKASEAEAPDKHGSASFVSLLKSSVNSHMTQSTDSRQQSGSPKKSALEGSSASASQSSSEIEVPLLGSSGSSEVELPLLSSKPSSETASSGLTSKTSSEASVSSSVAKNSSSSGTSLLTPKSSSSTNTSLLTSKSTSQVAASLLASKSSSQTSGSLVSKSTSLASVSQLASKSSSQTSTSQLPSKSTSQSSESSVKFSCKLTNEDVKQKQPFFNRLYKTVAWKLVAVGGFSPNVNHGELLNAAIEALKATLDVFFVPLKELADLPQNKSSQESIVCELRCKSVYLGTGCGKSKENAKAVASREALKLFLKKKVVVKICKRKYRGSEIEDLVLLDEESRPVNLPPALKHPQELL
Sequence of UniProt Q96SZ6 (Q96SZ6 whole entry, looked up): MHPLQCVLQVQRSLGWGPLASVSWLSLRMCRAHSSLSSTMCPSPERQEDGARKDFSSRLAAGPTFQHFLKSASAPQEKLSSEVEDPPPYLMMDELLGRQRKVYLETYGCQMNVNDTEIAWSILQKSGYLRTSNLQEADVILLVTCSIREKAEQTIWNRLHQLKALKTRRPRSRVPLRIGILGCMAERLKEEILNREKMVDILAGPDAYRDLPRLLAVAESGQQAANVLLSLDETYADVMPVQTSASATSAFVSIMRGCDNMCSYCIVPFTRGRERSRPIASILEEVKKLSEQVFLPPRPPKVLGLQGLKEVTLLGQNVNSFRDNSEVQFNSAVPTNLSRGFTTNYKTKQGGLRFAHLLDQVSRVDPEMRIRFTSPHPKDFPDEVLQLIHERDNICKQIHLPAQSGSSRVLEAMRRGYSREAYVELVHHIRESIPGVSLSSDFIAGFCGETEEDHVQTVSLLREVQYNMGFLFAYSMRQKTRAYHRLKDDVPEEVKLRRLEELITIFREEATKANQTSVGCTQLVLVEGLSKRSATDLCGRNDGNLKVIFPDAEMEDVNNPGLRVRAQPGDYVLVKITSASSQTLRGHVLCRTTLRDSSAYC
Sequence of UniProt Q8N1A6 (Q8N1A6 whole entry, looked up): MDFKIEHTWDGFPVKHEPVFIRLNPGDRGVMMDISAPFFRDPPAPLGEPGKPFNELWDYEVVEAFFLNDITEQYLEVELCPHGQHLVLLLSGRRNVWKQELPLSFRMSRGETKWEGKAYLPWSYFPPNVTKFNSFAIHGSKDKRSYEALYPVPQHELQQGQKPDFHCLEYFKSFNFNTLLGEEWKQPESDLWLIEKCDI

log2 fold change, inactive:
CSNK1D (UniProt P48730) 0.027
C9orf72 (UniProt Q96LT7) -0.026
CKS1B (UniProt P61024) -0.011
CDC123 (UniProt O75794) 0.032
CASP2 (UniProt P42575) -0.067
C4orf33 (UniProt Q8N1A6) -0.054
CCNK isoform 4 (UniProt O75909) 0.061
CDK12 (UniProt Q9NYV4) 0.303
COX5B (UniProt P10606) 0.019
CELF2 isoform 3 (UniProt O95319) -0.044
CDK5 (UniProt Q00535) -0.099
CDK6 (UniProt Q00534) -0.06
CMTM3 (UniProt Q96MX0) -0.045
COQ9 (UniProt O75208) 0.166
CHEK1 (UniProt O14757) -0.041
CBS (UniProt P35520) 0.014
CPT1A (UniProt P50416) 0.086
CDK5RAP1 (UniProt Q96SZ6) -0.076
CES2 isoform 4 (UniProt O00748) 0.053
COX6B1 (UniProt P14854) 0
CTBS (UniProt Q01459) 0.018
CNOT1 (UniProt A5YKK6) -0.032
CETN2 (UniProt P41208) 0.042
COMMD2 (UniProt Q86X83) -0.058
CCZ1 (UniProt P86791) -0.015
CA1 (UniProt P00915) -0.044
CDK13 (UniProt Q14004) 0.215
CPD (UniProt O75976) -0.005
CDKN2AIP (UniProt Q9NXV6) -0.033
CD151 (UniProt P48509) -0.12
CDK5RAP3 isoform 4 (UniProt Q96JB5) -0.091
CD53 (UniProt P19397) 0.084
CD55 isoform 7 (UniProt P08174) 0.038
C9orf64 (UniProt Q5T6V5) -0.062
CNOT2 (UniProt Q9NZN8) 0.005
CCDC59 (UniProt Q9P031) 0.225
